Laboratory results reported in PubChem BioAssay (NCI).
This is part of a sample that, as a whole, favours compounds with a hit. Of some 79,000 tested, about 15% had one in any assay. The source made the active and inactive calls. No stated cut-off is given here; in the data, active means growth inhibition above about 70%; inactive means the rest.

Legend:
[1] = NCI Yeast Anticancer Drug Screen. Data for the rad50 strain (AID 155);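 further: 0% = growth of vehicle-only cultures of the same strain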; conditions: S. cerevisiae rad50 strain growth inhibition, hits give high values
How it was run: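 Relative growth inhibition (compound vs vehicle) was measured in yeast with a defined repair-gene alteration.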

[2] = NCI Yeast Anticancer Drug Screen. Data for the mec2-1 strain (AID 157); conditions: S. cerevisiae mec2-1 strain, hits give high values
How it was run: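 Cells of the genetically defined mec2-1 yeast strain are incubated with test compound. Inhibition of growth is calculated against vehicle-treated controls.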

[3] = NCI Yeast Anticancer Drug Screen. Data for the sgs1 mgt1 strain (AID 161);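 further: 0% = growth of cultures given vehicle only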; conditions: S. cerevisiae sgs1 mgt1 strain, hits give high values
How it was run: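 Test agents were incubated with a DNA-repair-mutant yeast strain. Growth was then read and compared against vehicle-treated controls.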

[4] = NCI Yeast Anticancer Drug Screen. Data for the cln2 rad14 strain (AID 165);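 further: 0% = growth equal to vehicle treated cultures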; conditions: S. cerevisiae cln2 rad14 strain, hits give high values
How it was run: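 The screen exposed genetically defined yeast (cln2 rad14) to test compounds and scored growth inhibition relative to vehicle-treated controls.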

[5] = NCI Yeast Anticancer Drug Screen. Data for the bub3 strain (AID 167); conditions: S. cerevisiae bub3 mutant strain, hits give high values
How it was run: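 Screening used yeast with an engineered genetic alteration affecting cell cycle control. Compound-exposed cultures were compared with vehicle cultures, and reduced growth was taken as inhibition.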

[6] = NCI Yeast Anticancer Drug Screen. Data for the mlh1 rad18 strain (AID 175); conditions: S. cerevisiae mlh1 rad18 strain growth inhibition, hits give high values
How it was run: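 Compound-treated yeast growth, normalised to vehicle controls. Strain bears defined DNA repair mutations.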

[7] = at 5.0 µM (retest, dose inferred, filed as 0.5)
[8] = at 50.0 µM (retest, dose inferred, filed as 5.0)

Measured: growth inhibition

CC(=O)OCC1OC(n2ncc3c(Sc4c([N+](=O)[O-])ncn4C)ncnc32)C(OC(C)=O)C1OC(C)=O (configuration not stated)
active: [1]; [8] 99% | [1]; at 50.0 µM 99.3% | [2]; [8] 100% | [2]; at 50.0 µM 99.4% | [3]; [8] 99% | [3]; at 50.0 µM 99.5% | [4]; [8] 99% | [4]; at 50.0 µM 99.4% | [5]; [8] 99% | [5]; at 50.0 µM 99% | [6]; [8] 99% | [6]; at 50.0 µM 98.8%
inactive: [1]; [7] 23% | [2]; [7] 25% | [3]; [7] 47% | [4]; [7] 2% | [5]; [7] 16% | [6]; [7] 18%

CCCCCCCCCCCCNC(=O)C[n+]1cccc(C(=O)Nc2ccccc2)c1
active: [1]; [7] 99% | [1]; [8] 97% | [1]; at 50.0 µM 98.8% | [2]; [7] 100% | [2]; [8] 99% | [2]; at 50.0 µM 98.8% | [3]; [7] 99% | [3]; [8] 98% | [3]; at 50.0 µM 99.5% | [4]; [7] 99% | [4]; [8] 98% | [4]; at 50.0 µM 98.6% | [5]; [7] 99% | [5]; [8] 98% | [5]; at 50.0 µM 98.2% | [6]; [7] 99% | [6]; [8] 98% | [6]; at 50.0 µM 98.2%

O=C1CC(c2ccccc2)NN1 (configuration not stated)
active: [1]; [8] 92% | [1]; at 50.0 µM 90.9% | [2]; [8] 94% | [2]; at 50.0 µM 90.5% | [3]; [8] 89% | [4]; [8] 93% | [4]; at 50.0 µM 87.8% | [5]; [8] 87% | [5]; at 50.0 µM 88.2% | [6]; [8] 93% | [6]; at 50.0 µM 86.5%
inactive: [1]; [7] -108% | [2]; [7] -42% | [3]; [7] -51% | [3]; at 50.0 µM 69.8% | [4]; [7] -62% | [5]; [7] -71% | [6]; [7] -114%

Cc1ccccc1NC(=O)Cc1csc(N=Nc2c(O)[nH]c3ccccc23)n1
inactive: [1]; [7] 18% | [1]; [8] 17% | [1]; at 50.0 µM -33.6% | [2]; [7] 1% | [2]; [8] 1% | [2]; at 50.0 µM -42.9% | [3]; [7] 1% | [3]; [8] -2% | [3]; at 50.0 µM -6.95% | [4]; [7] 9% | [4]; [8] -6% | [4]; at 50.0 µM -12.1% | [5]; [7] 25% | [5]; [8] 25% | [5]; at 50.0 µM -11.1% | [6]; [7] 15% | [6]; [8] 17% | [6]; at 50.0 µM -27.7%

CC1CCC(SC2CC(=O)CCC2=O)CC1 (configuration not stated)
inactive: [1]; [7] 19% | [2]; [7] 19% | [3]; [7] 21% | [4]; [7] 6% | [5]; [7] 24% | [6]; [7] -1%
active: [1]; [8] 98% | [1]; at 50.0 µM 99% | [2]; [8] 99% | [2]; at 50.0 µM 99.2% | [3]; [8] 99% | [3]; at 50.0 µM 92% | [4]; [8] 99% | [4]; at 50.0 µM 98.2% | [5]; [8] 98% | [5]; at 50.0 µM 98.7% | [6]; [8] 98% | [6]; at 50.0 µM 98.6%

O=C(/C=C(\OB(F)F)c1ccccc1)c1ccccc1
inactive: [1]; [7] -2% | [1]; [8] -4% | [2]; [7] -18% | [2]; [8] -19% | [3]; [7] -4% | [3]; [8] 2% | [4]; [7] -8% | [4]; [8] 4% | [5]; [7] 2% | [5]; [8] -1% | [6]; [7] 1% | [6]; [8] -13%
active: [1]; at 50.0 µM 100% | [2]; at 50.0 µM 98.9% | [3]; at 50.0 µM 97.4% | [4]; at 50.0 µM 98.4% | [5]; at 50.0 µM 98.2% | [6]; at 50.0 µM 97.9%

O=S(=O)(ON=C1C=CC(=NOS(=O)(=O)c2ccccc2)C=C1)c1ccccc1
active: [1]; at 50.0 µM 95.2% | [2]; at 50.0 µM 94% | [3]; at 50.0 µM 95% | [4]; at 50.0 µM 94.1% | [5]; at 50.0 µM 96.7% | [6]; [8] 76% | [6]; at 50.0 µM 96%
inactive: [1]; [7] 27% | [1]; [8] 44% | [2]; [7] 6% | [2]; [8] 55% | [3]; [7] 21% | [3]; [8] 48% | [4]; [7] 16% | [4]; [8] 54% | [5]; [7] 14% | [5]; [8] 54% | [6]; [7] 48%

O=C(O)CCCCCCCCC(=O)CCl
inactive: [1]; [7] 9% | [2]; [7] 23% | [3]; [7] 29% | [4]; [7] 14% | [5]; [7] 48% | [6]; [7] 38%
active: [1]; [8] 97% | [1]; at 50.0 µM 98.8% | [2]; [8] 99% | [2]; at 50.0 µM 99.5% | [3]; [8] 98% | [3]; at 50.0 µM 99% | [4]; [8] 98% | [4]; at 50.0 µM 97.5% | [5]; [8] 98% | [5]; at 50.0 µM 99.5% | [6]; [8] 98% | [6]; at 50.0 µM 99.2%

CC(=O)Nc1ccccc1C(O)(c1ccccc1)c1ccccc1
inactive: [1]; [7] -2% | [1]; [8] 0% | [1]; at 50.0 µM 14.4% | [2]; [7] -5% | [2]; [8] -2% | [2]; at 50.0 µM 35.2% | [3]; [7] -5% | [3]; [8] 1% | [3]; at 50.0 µM 16.4% | [4]; [7] 2% | [4]; [8] -2% | [4]; at 50.0 µM 9.45% | [5]; [7] -2% | [5]; [8] 2% | [5]; at 50.0 µM 14.7% | [6]; [7] -5% | [6]; [8] 1% | [6]; at 50.0 µM -31.2%
